TCR act = T cell receptor activation; primary human leukocytes, anti-CD3, IL-2 HTRF, 48 h; AID 504894; Potency, µM (series often up to 9.22 µM), for the others: at the highest dose activation of IL-2 secretion, hits mostly activators; 330,000 tested, under 10 active; further: % of control where 0% means no effect
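Readout: HTRF IL-2, Eu-cryptate/d2 antibody pair, 320nm excitation, 665nm emission. Stimulus: a-CD3 beads, no co-stimulation. Cells: primary human leukocytes. Exposure: 48 hr with compound.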
BRCA1 expr act = BRCA1 expression activation; MCF7-BRCA1-FFLuc reporter, luminescence, 48 h; response scale: scaled: vehicle 0%, 10 µM genistein 100%; Potency, µM (series often up to 46.1 µM), without a hit: top-dose activation, actives largely listed as activators; AID 624202; actives 1.1% (n = 380,000); further: potency means the concentration at half of the fitted maximal effect; nearly all actives have a fitted effect of over 80% in size
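Activators of BRCA1 expression were detected as increased firefly luciferase luminescence in engineered MCF7 cells after 48 h compound incubation. Signals were scaled to genistein 10 microM as full activation.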
IL2 activator = IL-2 activation; IL-2 activation reporter assay, cell-based qHTS; stimulated with anti-CD3/CD4/CD28 beads; in transgenic mouse T cells; activation, % (series mostly up to about 46 µM); actives 0.065% (n = 360,000); in the data active means activation above about 50%; inconclusive means mostly about 30% to 49%; further: 0% is about no effect
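EGFP and DsRed fluorescence is measured by plate cytometry in unstimulated transgenic mouse T cells exposed to compound for 60 minutes, then stimulated 18 hours at 37 degrees C with anti-CD3/anti-CD4 beads plus anti-CD28.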
uPA surface inh = inhibitors of cell surface uPA generation. cell surface uPA generation assay, qHTS. Potency, µM (highest dose often 38.3 µM), for the others: top-dose activity change, negative = inhibition, most hits filed as inhibitors. actives 0.31% (n = 330,000); active means well fitted inhibition curve with a large enough effect; inconclusive means small, poorly fitted or top-dose-only effect; inactive means no such curve, though single readings can be large or run the other way; tested in mouse RAW 264.7 cells; further: potency means the concentration at half of the fitted maximal effect; on the % scale 0 is the no-effect control and ±100 the full control effect; nearly all actives have a fitted effect of over 55% in size
p53 reactivation = re-activators of mutant p53. H1299 p53-A138V BP100-luciferase reporter, luminescence, 24 h. Potency, µM (doses to about 92.2 µM), inactives show at the highest dose activity change, positive = activation, hits mostly activators. actives 0.063% (n = 320,000); further: potency means the concentration at half of the fitted maximal effect; % of control where 0% means no effect; nearly all actives have a fitted effect of over 45% in size
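H1299 (p53-null), stable ts p53-A138V + BP100-Luc; 1000 cells/well, Opti-MEM/10% FBS; cpd 4 pt, 1:5; 24 h, 37 deg C, 5% CO2; detection reagent 10 min RT; luminescence.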
The depositor's hits bear a star; u = inconclusive; x = not tested or not shown; [ ] = remark or other dose. Only some compounds are listed: those with a hit (about 1.4% of all), similar ones and a draw of the others. Unless noted, the call rests on the fitted dose curve; in most records, active means well fitted curve in the direction sought with a large enough effect; inconclusive means small, poorly fitted or top-dose-only effect, or another doubt; inactive means no such curve, though single readings can be large; an effect the other way counts as inactive or inconclusive.

SMILES | TCR act | BRCA1 expr act | IL2 activator | uPA surface inh | p53 reactivation
O=C(CSc1nc2ccccc2o1)N/N=C/c1ccc(O)c(O)c1 | -3% | 2% | 0 | 6.3µM* | u
CC(OC(=O)CNC(=O)c1ccccc1F)C(=O)Nc1nc(-c2ccccc2)cs1 (centres undefined) | 7%[46.1 µM] | 6.3µM* | -4 | 0% | u
Cc1ccc(C)c(NC(=O)Nc2ccc3c(c2)OCO3)c1 | -2% | 92% | 0 | -3% | u
NC(=O)CSc1ccc2nnc(-c3ccncc3)n2n1 | x | 11% | x | x | x
CC(=O)N1N=C(c2cccc(NS(C)(=O)=O)c2)CC1c1ccc2c(c1)OCO2 (centres undefined) | -3% | 34% | 3 | 2% | -30%
Nc1ccc2nc(-c3ccc(Cl)cc3)[nH]c2c1 | 7% | -59% | -4 | 4.5µM* | u
NS(=O)(=O)c1ccc(CNC(=O)c2ccc3ccccc3n2)cc1 | 7% | -18% | 0 | 1% | 4%
COc1ccc2oc(C(=O)Nc3nc(C)cs3)c(C)c2c1 | -4% | 48% | -1 | 10µM* | 48%
COc1ccc(N=C2S/C(=C\c3cc(C)n(C)c3C)C(=O)N2C)cc1 | -1% | -35% | 0 | -6% | -2%
CCCCNC(=O)CSc1nnc(C)c2c(C)n(-c3ccccc3)nc12 | x | -12% | x | x | x
CC(=O)NC1Sc2ccccc2N=C1c1ccccc1 (centres undefined) | -1% | 10µM* | 0 | -4% | u
N#C/C(=C/c1ccncc1)c1nc2ccccc2s1 | 2% | -6% | 9 | -2% | 5%
Cc1nnc(NC(=O)c2cc3ccccc3o2)s1 | 1% | 7.1µM* | 0 | -6% | u
COC(=O)Cc1ccc2sc(-c3ccccc3)nc2c1 | -4%[46.1 µM] | 7.1µM* | 0 | -1% | u
COc1cccc(CNC(=O)COC(=O)c2ccc(S(C)(=O)=O)c([N+](=O)[O-])c2)c1 | x | 2% | x | x | x
Cc1nn(-c2ccccc2)c(N)c1Sc1cccc([N+](=O)[O-])c1 | 2%[46.1 µM] | u | 1 | -15% | 2%
CCOC(=O)Nc1ccc2c(c1)ncn2C1CCCCC1 | -12% | 13µM* | -1 | -5% | 13%
Cc1cc(C)nc(-n2nc(C)c(Sc3ccc(F)cc3)c2N)n1 | 0% | 7.1µM* | -1 | -1% | u
COc1ccc(Nc2ncnc3c2nc2n3CCCCC2)cc1 | x | 10µM* | x | x | x
Cc1ccc(-c2cc(N)n(-c3ccc(C)cc3)n2)cc1 | 0% | 10µM* | 2 | -3% | u
CCOC(=O)C1=C(CS(=O)(=O)c2ccc(F)c(C)c2)NC(=O)NC1c1ccccc1OC (centres undefined) | x | -9% | x | x | x
Fc1ccccc1N1CCN(c2c3c(nc4nncn24)CCC3)CC1 | x | 41% | x | x | x
Cc1ccc(CN(C(=O)COc2ccccc2[N+](=O)[O-])c2ccccn2)cc1 | x | 0% | x | x | x
Cc1ccc(Nc2nnc(-c3ccc4c(c3)OCO4)o2)c(C)c1 | -1% | 10µM* | -1 | -6% | u
O=C(/C=C/c1ccco1)Nc1nc(-c2ccccc2)cs1 | -4%[46.1 µM] | 8.9µM* | -2 | 0% | u
SMILES | TCR act | BRCA1 expr act | IL2 activator | uPA surface inh | p53 reactivation
CCOc1ccc(NC(=O)c2oc3ccccc3c2NC(=O)c2ccc(OC)cc2OC)cc1 | x | 0% | x | x | x
O=C(CCS(=O)(=O)c1ccccc1)Nc1ccc2c(c1)OCO2 | 4% | 7.9µM* | 1 | 4% | 6%
CC(=O)Nc1ccc(C(=O)NCCc2ccccc2)cc1 | 0%[46.1 µM] | 13µM* | 0 | 3% | u
CCN1CCc2c(sc(NC(=O)c3ccc(S(=O)(=O)N4CCCC4)cc3)c2C(=O)NC)C1 | 3% | -30% | -2 | -20% | 35µM*
C/C(=N\NC(=O)c1ccccc1C)c1cccc([N+](=O)[O-])c1 | -6% | 23% | 0 | -1% | 8%
COc1ccccc1OCc1cc(C(=O)N2CC3C[C@@H]4CC2C[C@H](C3)C4)no1 | -1% | 7.9µM* | -3 | -19% | u
CCCCn1cnc2c(oc3nc4c(cc32)CCCC4)c1=O | -2% | 55% | -1 | u | 2%
Cc1nc(/C(N)=N/OC(=O)c2ccccc2Cl)c(C(F)(F)F)o1 | 1% | 11µM* | 0 | -9% | u
Cc1ccc(-c2nc3cc(C(C)C)ccc3o2)cc1NC(=O)c1cccs1 | x | 28% | x | x | x
c1c2c(cc3sc(N4CCOCC4)nc13)OCO2 | 11% | 13% | 2 | -5% | 23%

Bioassay records (PubChem)
